# Among all 310,000 compounds or so, about 14,000 (4.5%) showed an effect of 50% or more. Effects have a minus sign here. For the sample, strong results were picked, then their nearest neighbours and some compounds at random.
# Target: human ether-à-go-go-related gene (hERG) potassium channel (human, UniProt Q12809)
# Test: primary screen, population patch clamp on CHO cells stably expressing hERG; higher = less effect of the substance
# 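Further: peak tail current of the secondary pulse compared with the same well before compound.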
# Sequence of human ether-à-go-go-related gene (hERG) potassium channel (Q12809 whole entry, looked up): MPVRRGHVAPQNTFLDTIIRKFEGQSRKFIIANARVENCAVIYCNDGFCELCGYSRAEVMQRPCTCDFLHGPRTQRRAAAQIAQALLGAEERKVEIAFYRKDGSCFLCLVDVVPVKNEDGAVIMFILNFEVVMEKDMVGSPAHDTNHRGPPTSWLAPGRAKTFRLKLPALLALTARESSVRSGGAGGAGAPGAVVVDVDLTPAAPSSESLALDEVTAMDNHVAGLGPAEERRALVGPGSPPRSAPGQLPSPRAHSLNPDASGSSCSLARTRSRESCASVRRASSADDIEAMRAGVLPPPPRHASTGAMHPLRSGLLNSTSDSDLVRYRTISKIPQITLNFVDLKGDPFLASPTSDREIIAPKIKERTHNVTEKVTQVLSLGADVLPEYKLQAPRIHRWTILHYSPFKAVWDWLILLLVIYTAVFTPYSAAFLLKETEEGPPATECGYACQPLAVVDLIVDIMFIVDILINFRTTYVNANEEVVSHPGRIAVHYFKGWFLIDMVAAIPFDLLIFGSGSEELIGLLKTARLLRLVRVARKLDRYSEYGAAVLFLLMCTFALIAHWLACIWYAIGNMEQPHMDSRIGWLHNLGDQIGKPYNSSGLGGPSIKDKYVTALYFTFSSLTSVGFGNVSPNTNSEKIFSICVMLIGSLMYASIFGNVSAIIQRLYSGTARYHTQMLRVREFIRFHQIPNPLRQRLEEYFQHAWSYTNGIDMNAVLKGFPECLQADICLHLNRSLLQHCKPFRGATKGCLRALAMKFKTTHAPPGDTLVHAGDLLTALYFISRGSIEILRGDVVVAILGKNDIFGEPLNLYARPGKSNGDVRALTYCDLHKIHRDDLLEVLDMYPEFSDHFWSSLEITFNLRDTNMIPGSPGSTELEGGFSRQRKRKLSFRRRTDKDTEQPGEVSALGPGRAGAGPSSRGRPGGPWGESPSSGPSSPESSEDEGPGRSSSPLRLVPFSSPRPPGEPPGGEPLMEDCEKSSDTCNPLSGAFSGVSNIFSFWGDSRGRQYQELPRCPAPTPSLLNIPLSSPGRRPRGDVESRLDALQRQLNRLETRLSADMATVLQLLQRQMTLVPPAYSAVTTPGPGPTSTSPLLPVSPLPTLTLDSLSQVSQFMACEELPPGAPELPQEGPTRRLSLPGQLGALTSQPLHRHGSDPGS
row,Compound,"hERG current change (%, negative = inhibition) at 10uM [%]"
1,CC(C)[C@H]1CN=C2N(CCNC(=O)CCC3CCCCC3)[C@H](Cc3ccc(O)cc3)CN21,-40.2
2,CC(C)CN1CCN(Cc2cnc(-c3ccc(Cl)cc3)nc2)CC1CCO (stereo not drawn),-67.2
3,CC1(C)CC2CC(C)(CN2C(=O)COC(=O)c2cccc(O)c2)C1 (stereo not drawn),6.76
4,Cc1ccc(C(=O)OCC(=O)NNC(=O)COc2ccc(Cl)cc2)c(O)c1,-2.08
5,COc1ccc(C)c2sc(N(CCCN(C)C)C(=O)c3ccc4c(c3)OCCO4)nc12.Cl,-75.6
6,Cc1cc(N/N=C/c2ccccc2O)c2ccccc2n1,-72.5
7,Cc1nn(C)c(C)c1/C=C(/C(=O)C(C)(C)C)n1cncn1,28.5
8,Cc1cccc([C@@H]2C[C@H]3CN(Cc4cccc(Cl)c4)C(=O)[C@]34CCCN24)n1,-55
9,CCNC(=O)NC(=O)COC(=O)CCCSc1nc2ccccc2s1,-8.6
10,O=C(NCc1ccco1)c1ccc(Cl)c(S(=O)(=O)N2CCCC2)c1,-9.61
11,CC(C)c1ccc(NC(=O)CSc2nc(=O)n(CCCN3CCOCC3)c3c2CCCC3)cc1,-39.7
12,CN1N=C(C(=O)N2CCc3c([nH]c4ccccc34)C2c2c(F)cccc2Cl)CCC1=O (stereo not drawn),-97.3
13,COc1ccc(N/C=C(\C#N)S(=O)(=O)c2ccc(Cl)cc2)c(OC)c1,-8.9
14,COc1ccc(S(=O)(=O)NCc2ccccc2)cc1Br,6.25
15,Cc1ccc(/C=N/Nc2nc(C(C)(C)C)cs2)o1.Cl,-22.5
16,C=CCn1c(=O)c2ccccc2n2c(SCC(=O)Nc3sc(C)c(CC)c3C(=O)OCC)nnc12,6.96
17,Cn1cnnc1SCCCN1C(=O)c2cccc3cccc(c23)C1=O,-30.6
18,Cc1cccc(NC(=O)CCN2CCN(C)CC2)c1.Cl,6.48
19,Cc1ccc(N(CC(=O)N2CCCCC2)S(=O)(=O)c2ccc(C)cc2)cc1,-20.9
20,NC(=S)Nc1ncc(C(F)(F)F)cc1Cl,12.2
21,O=C(Nc1ccc(Cl)cc1)NC1CCCC1Cc1ccco1 (stereo not drawn),-15.3
22,COc1ccc(/C=N/NC(=O)c2ccc(Br)cc2)cc1CN1CCOCC1,-64.8
23,CCCNC(=O)OC[C@H]1O[C@H](CCO/N=C/C[C@@H]2C=C[C@H](OC(C)=O)[C@@H](COC(C)=O)O2)C=C[C@@H]1Oc1ccc(OC)cc1,-59.7
24,CCCCn1c(O)c(C(C)=NCCc2c[nH]c3ccccc23)c(=O)[nH]c1=O,-16
25,COc1ccc(C(=S)N2CCCC2)cc1C,4.72
26,O=C(CSc1ccc(-c2ccco2)nn1)c1ccc(F)cc1,-25.8

row,Compound,"hERG current change (%, negative = inhibition) at 10uM [%]"
1,CN1CCCC(OC(=O)c2ccc(S(=O)(=O)N(C)C)cc2)C1.Cl (stereo not drawn),8.58
2,CC1CCCN(Cc2c(O)ccc3c(=O)c(-c4nc5ccccc5s4)c(N)oc23)C1 (stereo not drawn),-0.886
3,CCS(=O)(=O)NC(C)C(c1cccs1)N1CCN(c2ccc(F)cc2)CC1 (stereo not drawn),-8.13
4,C[C@@H]1C(=O)O[C@H]2[C@H]1CC[C@@]1(C)C(=O)C=C[C@@](C)(O)[C@H]21,15.6
5,CCOc1cccc(OCCOCCN(C)C)c1.O=C(O)C(=O)O,0.719
6,Cc1ccccc1NC(=O)NC1(C(=O)NCC2CCCO2)CCCCC1 (stereo not drawn),17.5
7,COc1ccccc1NC(=O)CN1CCN(CC(=O)Nc2ccc3c(c2)OCCO3)CC1,-34.4
8,O=C(NC1CCC(=O)N(CCSc2ccccc2)CC1)OCc1ccccc1 (stereo not drawn),-59.2
9,Cn1c(SCc2cccnc2)nc2c(c1=O)SCC2,7.48
10,COc1ccc(CCNC(C)C(=O)Nc2ccc(S(N)(=O)=O)cc2)cc1 (stereo not drawn),-9.23
11,CC1CCCC(C)N1C(=O)COC(=O)C1CCN(S(=O)(=O)c2c(Cl)cccc2Cl)CC1 (stereo not drawn),-30.1
12,COc1ccc(NC(=O)CCCN2C(=O)C(c3ccccc3)Oc3cccnc32)cc1OC (stereo not drawn),1.23
13,CC(CCc1ccccc1)NC(=O)CNC(=O)N1CC(=O)Nc2ccccc21 (stereo not drawn),-2.77
14,O=C(Nc1ccc(S(=O)(=O)NCc2cccnc2)cc1)c1ccco1,10.2
15,Cc1ccc(-c2nnc(N3CCCCC3)c3ccccc23)cc1S(=O)(=O)N1CCN(C)CC1,-58.7
16,O=C(/C=C/c1ccccc1Cl)c1ccccc(=O)c1O,-1.72
17,COc1cc(S(=O)(=O)N(Cc2ccc(C)cc2)Cc2ccco2)ccc1-n1cnnn1,2.53
18,COc1ccc(Cn2c(C)nnc2-c2cnn(C)c2N)cc1,14.8
19,Cc1cccc(C(=O)OCC(=O)NC(=O)Cc2ccccc2)c1O,13.8
20,C=CCn1c(=O)c2ccccc2n2c(SCC(=O)NC)nnc12,-1.24
21,Fc1ccc(Oc2nnnn2-c2ccccc2)cc1,44.8
22,Cc1ccc(C(C(=O)NCc2ccc(F)cc2)N(C(=O)c2csnn2)C2CC2)o1 (stereo not drawn),-56.7
23,O=C(C1CCC(=O)N(C2CCCC2)C1)N1CCC(Oc2ccccc2Cl)CC1 (stereo not drawn),-62.1
24,COc1ccc(-c2cnc(N)n2CC2CCCO2)cc1 (stereo not drawn),-5.53
25,COc1cccc2cc(C(=O)C3=C(O)C(=O)N(CCN4CCOCC4)C3c3cccs3)oc12 (stereo not drawn),13.1
